Compound activity deposited in PubChem by Broad Institute.
Sampled rows, rich in hits. Any-hit rate of the full collection: about 2.7%.
HIV Env fusion: inhibitors of HIV-1 Env-driven cell-cell fusion, primary screen, HeLa-JRFL effector, CEM21 target cells, luciferase; inhibition, % at 12.3 µM; 1.1% of 360,000 active; AID 651610, 2012;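 active means mean replicate inhibition score of at least 50 and every replicate individually at or above 50; inconclusive means only one of the two criteria met; inactive means mean below 50 and not all replicates reaching 50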
PAX8 inh HTS: inhibitors of PAX8-driven TPO luciferase reporter, primary screen, RMG-I cells, single concentration; SteadyGlo, 24 h; inhibition, % at 12.6 µM; 1.2% of 360,000 active; AID 652154, 2013;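 active means mean replicate inhibition at least 60% with every replicate also reaching 60%; inconclusive means only one of the two criteria is met; inactive means mean below 60% and not all replicates reaching 60%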;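 further: luciferase light reporting Pax8 driven TPO promoter activity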
GSIS activator: GLuc luminescence reporter in INS-1E cells, primary screen for activators of glucose-dependent secretion of insulin; INS-1E GLuc reporter insulin secretion, 2-3 h; activation, % at 16.6 µM; 0.61% of 370,000 active;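 active means lowest replicate activation of at least 40%, so every replicate reaches that level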
CFTR F508del cor: F508del CFTR correction, initial screen, CFBE line, single point. CFBE cells, YFP halide quenching; stimulated with forskolin plus potentiator P3; % fluorescence drop versus neutral controls. activity (quench increase), % at 7.58 µM. 0.36% of 350,000 active. AID 720511, 2013;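 active means mean added fluorescence quench of at least 8% versus neutral control, with both replicates also reaching 8%; inconclusive means only one of the mean or replicate conditions met; inactive means mean below 8% and not both replicates reaching 8%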;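 further: cells transiently co-express mutant CFTR-F508del with the halide-sensitive YFP; corrector assay measuring rescue of mutant channel to the surface after 24 h compound exposure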
PGC1a acetyl inh: inhibitors of PGC1a acetylation signal, primary screen, cell-based, U2OS, AlphaScreen, inhibitor mode; AlphaScreen anti-acetyl-lysine; with virally co-expressed GCN5 acetyltransferase; inhibition, % at 15.6 µM; 0.17% of 350,000 active;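 active means every replicate shows inhibition of at least 40%; inconclusive means mean inhibition at least 40% but some replicate below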
EWS-Fli inh: EWS/Fli-driven NR0B1 reporter inhibitors, primary screen, A673 cells, NR0B1 luciferase, luminescence, MLPCN library; viability-normalised; inhibition, % at 12.6 µM; 0.67% of 350,000 active; AID 651661, 2012;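 active means mean inhibition of at least 50% after viability correction, with every replicate also passing that limit; inconclusive means mean reaches 50% but only one of two replicates passes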;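 further: firefly luciferase signal divided by Alamar Blue viability fluorescence both relative to DMSO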
Each line names hits and unclear results; the compound was inactive in the other large screens; ! = not active in a repeat; [ ] = another dose, or the depositor's remark.

COc1ccccc1CCNCc1ccc(OC)c(OCc2ccccc2)c1	HIV Env fusion 73.8 (no result: PAX8 inh HTS, CFTR F508del cor, EWS-Fli inh)
CC(C)CCn1c(=O)c2ccccc2n2c(CN3CCOCC3)nnc12	GSIS activator 45 (no result: PGC1a acetyl inh)
O=C(Nc1ccc(Cl)c(Cl)c1)Nc1ccc(N2CCCC2)c(S(=O)(=O)Nc2ccccc2Cl)c1	HIV Env fusion 81 (no result: CFTR F508del cor, PGC1a acetyl inh, EWS-Fli inh)
Cc1ccc(-c2ccc(C3[C@H]4CNC[C@@H]3N4C(=O)Nc3ccccc3Cl)cc2)cc1 (some centres not stated)	none (no result: HIV Env fusion)
COc1ccc(CN(C)C[C@@H]2Oc3ccc(NC(=O)Nc4ccc(C(F)(F)F)cc4)cc3C(=O)N([C@H](C)CO)C[C@@H]2C)cc1	none (no result: PAX8 inh HTS)
O=C(C[C@@H]1C[C@H]2c3cc(NC(=O)NC4CCCCC4)ccc3O[C@H]2[C@H](CO)O1)NCc1cccnc1	none
CN1CCN(c2ccc(-c3ccc4ccccc4n3)cc2)CC1	PAX8 inh HTS 94, EWS-Fli inh 93 (no result: GSIS activator)
Cc1cccc(S(=O)(=O)NC2CCCCCCC2)c1	none
CN1C(=O)c2cc(NC(=O)c3ccc(Cl)cc3)ccc2OC[C@@H]2O[C@H](CC(=O)NCc3cccc(F)c3)CC[C@H]21	CFTR F508del cor 12 (no result: HIV Env fusion)
COc1ccc([N+](=O)[O-])c(S(=O)(=O)c2ccc(Cl)cc2)n1	PAX8 inh HTS 82, GSIS activator 59, PGC1a acetyl inh 45
COc1ccc(/C=N/NC(=O)c2cc(-c3ccc4c(c3)OCO4)n[nH]2)cc1OC	GSIS activator 49 (no result: CFTR F508del cor, PGC1a acetyl inh)
C=CCNC(=O)[C@H]1[C@@H]2C(=O)O[C@@H](c3ccccc3)[C@@H](c3ccccc3)N2[C@@H](c2ccccc2OCCO)[C@]12C(=O)Nc1ccc(C#CC3(O)CCCCCC3)cc12	PAX8 inh HTS 99.1 (no result: GSIS activator, PGC1a acetyl inh)
CN(Cc1ccc(OCC(O)CN(C)Cc2ccccc2)cc1)Cc1nccn1C (configuration not stated)	GSIS activator 46.5
CCCC(=O)N1CC2(C1)CN(C(C)=O)[C@H](CO)c1c2c2ccc(OC)cc2n1C	none (no result: HIV Env fusion)
COCCOC(=O)c1[nH]c2c(c1C)C(=O)CC(c1cccs1)C2 (configuration not stated)	CFTR F508del cor 13, EWS-Fli inh 61
C[C@@H]1CN([C@H](C)CO)C(=O)c2cc(NC(=O)Nc3ccccc3)ccc2O[C@@H](C)CCCCO[C@H]1CN(C)S(=O)(=O)c1ccc(Cl)cc1	PAX8 inh HTS 70
Cc1c(C(=O)Nc2nccs2)sc2nc(-c3cccs3)cc(C(F)(F)F)c12	HIV Env fusion 57 (no result: PAX8 inh HTS, GSIS activator, CFTR F508del cor, EWS-Fli inh)
NC1=C(Cl)C(=O)c2ccc(S(N)(=O)=O)cc2C1=O	HIV Env fusion 63, PAX8 inh HTS 121, EWS-Fli inh 65 (no result: PGC1a acetyl inh)
CC(=O)c1cccc(-c2ccnc3c2CC(C(=O)NCCc2ccccc2)O3)c1 (configuration not stated)	EWS-Fli inh 54 (no result: PGC1a acetyl inh)
CC(C)NC(=O)N(C)C[C@@H]1Oc2ncc(C#CC3CCCCC3)cc2C(=O)N([C@H](C)CO)C[C@H]1C	none (no result: PAX8 inh HTS)
Cc1cc2c3c(c1)C(C)CC(C)(C)N3C(=O)C2=O (configuration not stated)	none
COc1ccc(/C=C(/C#N)C(=O)NC2CCCCC2)cc1Br	none (no result: PAX8 inh HTS, GSIS activator, CFTR F508del cor, EWS-Fli inh)
CN1C(=O)c2cc(NC(=O)Nc3ccccc3F)ccc2OC[C@@H]2O[C@H](CC(=O)O)CC[C@H]21	none
COCCn1c(=NC(=O)c2cc(Cl)sc2Cl)sc2cc(S(N)(=O)=O)ccc21	GSIS activator 170 (no result: CFTR F508del cor, PGC1a acetyl inh, EWS-Fli inh)
c1ccc(-c2nnc(-c3ccccc3)nn2)cc1	none
C[C@H]1CN(C)C(=O)c2cc(N)ccc2O[C@@H]1CN(C)C	none (no result: HIV Env fusion, PAX8 inh HTS, CFTR F508del cor, PGC1a acetyl inh, EWS-Fli inh)
COc1ccc(NC(=O)/C(Cl)=C(/Cl)S(=O)(=O)Cc2ccccc2)cn1	PGC1a acetyl inh 64 (no result: HIV Env fusion, PAX8 inh HTS, GSIS activator, CFTR F508del cor, EWS-Fli inh)
O=C(NC1CCCCC1)N1CC(=O)N2[C@H](CO)[C@H](c3ccc(/C=C/c4ccccc4)cc3)[C@H]2C1	none (no result: HIV Env fusion)
CS(=O)(=O)Nc1ccc2c(c1)[C@H]1C[C@H](CC(=O)NCc3cccnc3)O[C@H](CO)[C@H]1O2	none
C[C@@H]1CCCCO[C@@H](CN(C)Cc2ccc(C(F)(F)F)cc2)[C@H](C)CN([C@@H](C)CO)C(=O)c2cc(NS(=O)(=O)c3ccccc3)ccc2O1	PAX8 inh HTS 110.7, EWS-Fli inh 66.0
COc1ccccc1NC(=O)N[C@H]1C=C[C@@H](CC(=O)NCc2ccc(Cl)c(Cl)c2)O[C@H]1CO	none
O=C(Nc1ccc(C(F)(F)F)cc1)N1[C@@H]2CNC[C@H]1C2c1ccc(/C=C/c2ccccc2)cc1 (some centres not stated)	GSIS activator active! (no result: HIV Env fusion)
COc1ccc(NC(=O)C(Cl)=C(Cl)Cl)cn1	none
CCCCCCn1c2c(c(=N)c3c1CCC3)CCC2	HIV Env fusion 81 (no result: PAX8 inh HTS, CFTR F508del cor, EWS-Fli inh)
CC(=O)Nc1ccc(S(=O)(=O)N2c3ccccc3C(C)=CC2(C)C)cc1	CFTR F508del cor 9.5 (no result: PGC1a acetyl inh)
COc1ccc2c3c([nH]c2c1)[C@H](CO)N(Cc1nccs1)CC31CN(Cc2cccnc2)C1	none (no result: HIV Env fusion)
C=CCN(CC=C)C(=S)Nc1ccc(OC)c(OC)c1	CFTR F508del cor 13
